# High-throughput results: PubChem BioAssay, National Center for Advancing Translational Sciences (NCATS)
# L3MBTL1 inh: inhibitors of human L3MBTL1. 230,000 tested, 0.66% active. AlphaScreen L3MBTL1–H3K9me1 peptide binding. Potency, µM (series often up to 57.1 µM), inactives show at the top dose activity, negative = inhibition, hits mostly inhibitors; further: on the % scale 0 is the no-effect control and ±100 the full control effect; nearly all actives have a fitted effect of over 60% in size
#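 Displacement of a biotinylated histone H3(1-15) peptide monomethylated at Lys9 (75 nM) from L3MBTL1 (50 nM) was measured by AlphaScreen after a 30 min room-temperature compound incubation; cefsulodin titration served as intraplate control.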
# Pol eta inh-1: blocks human DNA polymerase eta activity. recombinant Pol eta, fluorescent DNA replication assay. Potency, µM (top dose mostly 114 µM), for inactives: at the highest dose activity change, negative = inhibition, actives largely listed as inhibitors. 390,000 tested, 1.2% active; further: on the % scale 0 is the no-effect control and ±100 the full control effect
# Target sequence (Q9Y253 whole entry, looked up): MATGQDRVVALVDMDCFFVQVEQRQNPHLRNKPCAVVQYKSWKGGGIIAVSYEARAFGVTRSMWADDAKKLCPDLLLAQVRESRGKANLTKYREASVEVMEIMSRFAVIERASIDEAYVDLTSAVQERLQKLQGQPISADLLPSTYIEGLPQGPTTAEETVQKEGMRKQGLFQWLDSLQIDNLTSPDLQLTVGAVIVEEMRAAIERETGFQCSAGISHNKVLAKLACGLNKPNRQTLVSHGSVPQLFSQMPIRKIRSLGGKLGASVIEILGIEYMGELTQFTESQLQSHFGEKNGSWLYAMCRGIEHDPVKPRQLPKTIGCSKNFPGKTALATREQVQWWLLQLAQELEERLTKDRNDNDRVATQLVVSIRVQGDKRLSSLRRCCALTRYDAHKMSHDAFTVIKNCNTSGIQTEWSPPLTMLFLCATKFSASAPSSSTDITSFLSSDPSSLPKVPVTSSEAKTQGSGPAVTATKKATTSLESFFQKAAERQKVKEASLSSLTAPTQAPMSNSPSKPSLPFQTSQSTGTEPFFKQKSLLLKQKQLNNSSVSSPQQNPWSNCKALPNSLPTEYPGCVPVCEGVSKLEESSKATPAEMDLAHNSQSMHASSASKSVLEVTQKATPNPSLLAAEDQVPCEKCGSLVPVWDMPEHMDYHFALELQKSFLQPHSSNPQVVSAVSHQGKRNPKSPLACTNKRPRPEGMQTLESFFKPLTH
#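 Pol eta at 10 nM preincubated with compounds 15 min at room temperature; reaction started with fluorescent substrate (50 nM final) and read kinetically at 0 and 10 min.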
# POLI inh: blocks human DNA polymerase iota activity; 390,000 tested, 1% active; Pol iota fluorescent replication assay, 10 min; Potency, µM (top dose mostly 115 µM), for the others: at the highest dose activity, negative = inhibition, usual class: inhibitors; Q9UNA4; AID 588590
#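 Pol iota at 10 nM preincubated 15 min with compounds at room temperature; reaction started with fluorescent substrate, 50 nM final. Fluorescence read kinetically at 0 and 10 min; buffer-only wells as negative control.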
# Pol beta inh: DNA polymerase beta (human) inhibition. P06746. Pol beta primer extension/strand displacement, fluorescence kinetic. Potency, µM (doses to about 114 µM), inactives show top-dose activity change, negative = inhibition, usual class: inhibitors. 340,000 tested, 1.3% active. AID 485314; further: on the % scale 0 is the no-effect control and ±100 the full control effect
#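 Human Pol beta at 10 nM; strand-displacement substrate 50 nM final. Compound exposure 15 min at room temperature before start, reaction 10 min at room temperature.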
# Pol kappa inh-1: blocks human DNA polymerase kappa activity. 400,000 tested, 0.53% active. Potency, µM (doses to about 107 µM), inactives show at the top dose activity, negative = inhibition, actives largely listed as inhibitors. purified Pol kappa, fluorescent DNA synthesis assay, 10 min. AID 588579; further: on the % scale 0 is the no-effect control and ±100 the full control effect
#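 Enzyme at 10 nM met test compounds for 15 min at room temperature. Substrate addition (50 nM final) began the reaction, which was monitored by fluorescence at 0 and 10 min.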
# WRN helicase inh: WRN helicase (human) inhibition. Potency, µM (series often up to 114 µM), without a hit: at the highest dose activity change, negative = inhibition, hits mostly inhibitors. AID 651768. WRN helicase unwinding, fluorescent forked duplex, kinetic. 360,000 tested, 0.46% active; further: on the % scale 0 is the no-effect control and ±100 the full control effect; nearly all actives have a fitted effect of over 55% in size
#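 WRN at 20 nM final preincubated with compound 15 min at room temperature; reaction started with 100 nM fluorophore/quencher forked duplex oligonucleotide and 2 mM ATP final. Unwinding followed kinetically by red fluorescence (ex 525, em 598 nm).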
# PGK validate: TbPGK inhibition, hit validation; shares compounds with Pol kappa inh-1; TbPGK coupled GAPDH assay, Kinase-Glo luminescence; Potency, µM (top dose mostly 57.5 µM), for inactives: at the top dose activity change, negative = inhibition, hits mostly inhibitors; 500 tested, 79% active; further: on the % scale 0 is the no-effect control and ±100 the full control effect; nearly all actives have a fitted effect of over 65% in size
# Pol iota confirm: Human Pol iota inhibitor confirmatory assay. 1,500 tested, 77% active. Potency, µM, most hits filed as inhibitors. Pol iota primer extension, TAMRA/BHQ fluorescence. shares compounds with Pol kappa inh-1
# Pol kappa inh-2: confirmation of human DNA polymerase kappa inhibitors; shares compounds with Pol eta inh-1; AID 720501; 920 tested, 76% active; Potency, µM, actives largely listed as inhibitors; purified Pol-kappa, fluorescent strand-displacement substrate
# Pol eta inh-2: confirmation of human DNA polymerase eta inhibitors; shares compounds with Pol eta inh-1; Pol eta primer extension, TAMRA/BHQ fluorescence, 10 min; Potency, µM, actives largely listed as inhibitors; 2,600 tested, 64% active; AID 720502
# Numbers without * were called inactive; ? = inconclusive; / = no result shown; [ ] = dose if it differs, or a comment. A selection: hits, their analogues and other compounds. The true share with any hit is near 2.5%. The call rests on the fitted dose curve; in most records, active means well fitted curve in the direction sought with a large enough effect; inconclusive means small, poorly fitted or top-dose-only effect, or another doubt; inactive means no such curve, though single readings can be large; an effect the other way counts as inactive or inconclusive. Potency means the concentration at half of the fitted maximal effect.
SMILES,L3MBTL1 inh,Pol eta inh-1,POLI inh,Pol beta inh,Pol kappa inh-1,WRN helicase inh,Pol iota confirm,Pol eta inh-2,others
Cc1ccc(C)c(CNc2ccc(S(=O)(=O)N3CCCCC3)cc2)c1,1%,-8%,-10%,/,-17%,-10%,/,/,
Cc1ccc(N2CC(C(=O)Nc3ccccn3)CC2=O)cc1 (stereo not given),1%,-4%,-11%,-24%,6%,-7%,/,/,
Cc1cc(N)n2ncc(-c3cccc(Br)c3)c2n1,6%,-16%,10%,?,-4%,-16%,/,/,
Cc1c(OCC(=O)NC(Cc2ccc(Cl)cc2)C(=O)O)ccc2c3c(c(=O)oc12)CCC3 (stereo not given),-2%,-5%,-1%,1%,15%,4%,/,/,
N#CC(C#N)=C1C=C2C=C(N3CCCCCC3)CCC2CC1 (stereo not given),-19%,50µM*,45µM*,40µM*,?,15µM*,42*,17*,
O=C(O)c1ccc(-c2ccc(/C=C3\NC(=O)N(Cc4ccc(Cl)cc4)C3=O)o2)cc1,?,22µM*,28µM*,-3%,?,-10%[11.6 µM],38*,27*,
Nc1c(/C=C2/C=CC(=O)C(O)=C2)c(=O)nc2sc(CC(=O)N3CCOCC3)nn12,/,3.5µM*,8.9µM*,/,?,?,17*,6*,PGK validate=9.2µM*
Cc1ccc(-n2c(SCC(N)=O)nnc2-c2cccnc2)c(C)c1,0%,-11%,-5%,31%,5%,2%,/,/,
COc1cc(N(C(C)=O)c2ccc(O)cc2)c2ncccc2c1,/,1%,/,/,/,-4%,/,/,
CCOC(=O)C1=C(C)N=c2s/c(=C/c3ccc(OCC(=O)O)cc3)c(=O)n2C1c1ccc(F)cc1 (stereo not given),/,?,18µM*,56µM*,-17%,-6%[11.6 µM],75*,/,Pol kappa inh-2=?
O=C(COC(=O)/C=C/c1cccc(F)c1)Nc1ncccn1,/,28µM*,50µM*,-27%,?,-30%,42*,48*,
Cc1ccc(S(=O)(=O)OCC(=O)Nc2ccc(C(=O)O)c(O)c2)cc1,/,3.2µM*,20µM*,/,25µM*,?,19*,19*,Pol kappa inh-2=3.4*
Cc1cc(C=O)c(C)n1-c1cc(C(=O)O)cc(C(=O)O)c1,5µM*,4µM*,25µM*,7.9µM*,50µM*,-26%,17*,5.4*,PGK validate=?
CC(C)(C)NC(=O)C(c1cccs1)N(Cc1cccs1)C(=O)c1csnn1 (stereo not given),2%,-23%,26%,3%,-2%,-5%,/,/,
Oc1ccc(NCc2ccccc2OCc2ccc(Cl)cc2)cc1,/,-16%,?,?,?,/,/,?,
Cn1c(C(=O)NCc2ccco2)cc2c(=O)[nH]c3ccccc3c21,-3%,-1%,?,24%,-5%,-25%,/,/,
N#C/C(=C/c1ccc(OC(=O)c2ccc(Br)s2)cc1)c1nc2ccccc2[nH]1,/,-8%,59%,/,-28%,-3%,/,/,
